Over roughly 5,000 sequences, “log2 normalized fluorescence” has its median near 0.089; the highest 2% begin near 0.81. The sample as a whole holds a higher share of the highest values than the screen did.

MYC (p64);MAX (p21), in MYC:MAX, sequence (P01106 16-454, chain 1 of 2): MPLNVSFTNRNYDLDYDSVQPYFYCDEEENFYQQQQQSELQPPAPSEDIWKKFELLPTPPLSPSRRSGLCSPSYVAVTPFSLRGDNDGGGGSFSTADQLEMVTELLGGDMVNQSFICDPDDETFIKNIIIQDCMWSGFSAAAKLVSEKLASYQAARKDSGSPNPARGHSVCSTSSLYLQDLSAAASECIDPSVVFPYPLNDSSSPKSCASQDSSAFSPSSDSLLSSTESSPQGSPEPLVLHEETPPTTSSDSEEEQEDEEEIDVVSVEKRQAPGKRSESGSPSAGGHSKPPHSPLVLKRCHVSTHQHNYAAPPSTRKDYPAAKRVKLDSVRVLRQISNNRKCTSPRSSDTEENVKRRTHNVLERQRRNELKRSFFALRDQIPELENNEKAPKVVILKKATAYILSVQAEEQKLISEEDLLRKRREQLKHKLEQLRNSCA
MYC (p64);MAX (p21), in MYC:MAX, sequence (P61244 other isoform, or with tags, fused parts or gaps |, chain 2 of 2): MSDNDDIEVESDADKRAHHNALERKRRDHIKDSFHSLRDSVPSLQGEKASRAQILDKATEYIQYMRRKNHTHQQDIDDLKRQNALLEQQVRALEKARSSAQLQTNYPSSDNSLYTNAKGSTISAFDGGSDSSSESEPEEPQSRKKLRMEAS

The assay has as its target MYC (p64);MAX (p21), in MYC:MAX (human;human, UniProt P01106-1;P61244-2 1-439;1-151, |). Kind of assay: protein-binding microarray (anti-MAX antibody); PBM: 15 mM Tris-HCl pH 7.5, 100 mM KCl, 0.075% NP40, 7.5 mM beta-mercaptoethanol, 375 ng/ul BSA, 8 ng/ul poly(dA-dT):(dA-dT), 550 ng complex, 60 min, room tempe; high values mean tight binding. To be noted: protein: recombinant;recombinant; tags: 6xHis;6xHis; copies: 1;1; label: 3' end of printed strand (linker) attached to glass slide; dsDNA, one strand shown. Put shortly:
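Binding is reported as log2 normalized fluorescence. Recombinant His-tagged human MYC:MAX or MAX:MAX dimers expressed in E. coli (550 ng) were incubated with a custom Agilent glass array for 60 min at room temperature in Tris-KCl buffer, pH 7.5, containing NP40, BSA and poly(dA-dT) competitor. The array carried ~5000 unique 12-nt sequences, each spotted in triplicate and made double-stranded by primer extension, and bound protein was detected with anti-MAX and secondary antibodies and scanned at 543 nm.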
With “CCGGCTGAAAGAATGTATTAATAGCTAAGATTACTATATCGACG”, the binding signal is 0.0901 log2 normalized fluorescence.
With “CCGGCATACACTTGGTATTAATAGCTAAGATTACTATATCGACG” the figure was 0.425 log2 normalized fluorescence.
Turning to “CCGGCCGACACGTTGTATTAATAGCTAAGATTACTATATCGACG”, the binding signal was 0.656 log2 normalized fluorescence.
The value for “CCGGCTCACGATGGGGCTTAATAGCTAAGATTACTATATCGACG” was 0.398 log2 normalized fluorescence; that for “CCGGCTGATATGACGTATTAATAGCTAAGATTACTATATCGACG” was 0.0181 log2 normalized fluorescence.
The value for “CCGGCTGACACGTAGCATTAATAGCTAAGATTACTATATCGACG” was 0.484 log2 normalized fluorescence; that for “CCGGCTTACACATGCTATTAATAGCTAAGATTACTATATCGACG” was 0.812 log2 normalized fluorescence; that for “CCGGCTGAACACACGTATTAATAGCTAAGATTACTATATCGACG” was 0.419 log2 normalized fluorescence.
Take “CCGGCTGAACACGTGTATTAATAGCTAAGATTACTATATCGACG”: the binding signal is 0.823 log2 normalized fluorescence.
The value for “CCGGCTGAACCTACGTATTAATAGCTAAGATTACTATATCGACG” was 0.131 log2 normalized fluorescence.
The value for “CCGGCTGATGGTCCGTATTAATAGCTAAGATTACTATATCGACG” was 0.278 log2 normalized fluorescence; that for “CCGGCGAACACGTGGTATTAATAGCTAAGATTACTATATCGACG” was 0.76 log2 normalized fluorescence.
Turning to “CCGGCTGACACGTGTAGTTAATAGCTAAGATTACTATATCGACG”, the binding signal is 0.834 log2 normalized fluorescence.
Consider “CCGGCTGATAACAGGTATTAATAGCTAAGATTACTATATCGACG”, for which the binding signal is -0.0157 log2 normalized fluorescence.
As for “CCGGCTGGAACGTGGTATTAATAGCTAAGATTACTATATCGACG”, the binding signal is 0.66 log2 normalized fluorescence.
As for “CCGGCAGACACGTGGTCTTAATAGCTAAGATTACTATATCGACG”, the binding signal was 0.904 log2 normalized fluorescence.
The value for “CCGGCAAATACGTGGTATTAATAGCTAAGATTACTATATCGACG” was 0.556 log2 normalized fluorescence; that for “CCGGCTGAGTTTCCGTATTAATAGCTAAGATTACTATATCGACG” was -0.0243 log2 normalized fluorescence; that for “CCGGCCCACACGTGGTGTTAATAGCTAAGATTACTATATCGACG” was 0.705 log2 normalized fluorescence.
With “CCGGCTGAACGGACGTATTAATAGCTAAGATTACTATATCGACG” the figure was 0.0519 log2 normalized fluorescence; with “CCGGCTGAAAAGGGGTATTAATAGCTAAGATTACTATATCGACG”, 0.161 log2 normalized fluorescence.
The value for “CCGGCTGACACGTGCTTTTAATAGCTAAGATTACTATATCGACG” was 0.771 log2 normalized fluorescence; that for “CCGGCTAATACGTGGTATTAATAGCTAAGATTACTATATCGACG” was 0.38 log2 normalized fluorescence; that for “CCGGCTGAAACGTTGTATTAATAGCTAAGATTACTATATCGACG” was 0.435 log2 normalized fluorescence.
As for “CCGGCTTACACGTGCTATTAATAGCTAAGATTACTATATCGACG”, the binding signal is 1.02 log2 normalized fluorescence.
With “CCGGCAGACACGTGATCTTAATAGCTAAGATTACTATATCGACG” the figure was 0.751 log2 normalized fluorescence; with “CCGGCAGACACGTGGTATTAATAGCTAAGATTACTATATCGACG”, 0.798 log2 normalized fluorescence; with “CCGGCTGCCACGTCGTATTAATAGCTAAGATTACTATATCGACG”, 0.37 log2 normalized fluorescence.
The value for “CCGGCTGACACGCGAGATTAATAGCTAAGATTACTATATCGACG” was 0.438 log2 normalized fluorescence; that for “CCGGCTGAGAGGCCGTATTAATAGCTAAGATTACTATATCGACG” was 0.0066 log2 normalized fluorescence.
The value for “CCGGCTGGCACGCGGTCTTAATAGCTAAGATTACTATATCGACG” was 0.784 log2 normalized fluorescence.
Regarding “CCGGCTGCCACGTGGTATTAATAGCTAAGATTACTATATCGACG”, the binding signal is 0.82 log2 normalized fluorescence.
With “CCGGCTGAACCAGTGTATTAATAGCTAAGATTACTATATCGACG” the figure was 0.036 log2 normalized fluorescence; with “CCGGCCTACACGTGGTATTAATAGCTAAGATTACTATATCGACG”, 0.805 log2 normalized fluorescence; with “CCGGCTGAAGGATGGTATTAATAGCTAAGATTACTATATCGACG”, 0.0538 log2 normalized fluorescence.
With “CCGGCGCAAACGTGGTATTAATAGCTAAGATTACTATATCGACG”, the binding signal is 0.579 log2 normalized fluorescence.
As for “CCGGCTGACACTTAGTATTAATAGCTAAGATTACTATATCGACG”, the binding signal is 0.231 log2 normalized fluorescence.
With “CCGGCTGAATACCTGTATTAATAGCTAAGATTACTATATCGACG” the figure was 0.159 log2 normalized fluorescence; with “CCGGCTGATCGGCGGTATTAATAGCTAAGATTACTATATCGACG”, 0.0519 log2 normalized fluorescence.
Turning to “CCGGCTGACACGTAGTGTTAATAGCTAAGATTACTATATCGACG”, the binding signal is 0.396 log2 normalized fluorescence.
“CCGGCTGCCATGTGGGATTAATAGCTAAGATTACTATATCGACG”: the binding signal is 0.899 log2 normalized fluorescence.
On to “CCGGCTGACACGCGCTATTAATAGCTAAGATTACTATATCGACG”, for which the binding signal was 0.811 log2 normalized fluorescence.
The value for “CCGGCCACCACGTGGTATTAATAGCTAAGATTACTATATCGACG” was 0.975 log2 normalized fluorescence; that for “CCGGCTGAATCTTGGTATTAATAGCTAAGATTACTATATCGACG” was -0.0321 log2 normalized fluorescence; that for “CCGGCTGAGGGCTTGTATTAATAGCTAAGATTACTATATCGACG” was 0.0447 log2 normalized fluorescence.
Take “CCGGCTGAATCAGAGTATTAATAGCTAAGATTACTATATCGACG”: the binding signal was 0.0753 log2 normalized fluorescence.
With “CCGGCTTGCACGTGGTATTAATAGCTAAGATTACTATATCGACG” the figure was 1.01 log2 normalized fluorescence; with “CCGGCTGAAAAGCGGTATTAATAGCTAAGATTACTATATCGACG”, 0.0993 log2 normalized fluorescence.
The value for “CCGGCTGAGGTAATGTATTAATAGCTAAGATTACTATATCGACG” was 0.138 log2 normalized fluorescence; that for “CCGGCTGACGGACAGTATTAATAGCTAAGATTACTATATCGACG” was 0.124 log2 normalized fluorescence.
The value for “CCGGCTGAGGGGGAGTATTAATAGCTAAGATTACTATATCGACG” was 0.823 log2 normalized fluorescence; that for “CCGGCTGACGACACGTATTAATAGCTAAGATTACTATATCGACG” was 0.2 log2 normalized fluorescence.
Regarding “CCGGCTGAGTTGTGGTATTAATAGCTAAGATTACTATATCGACG”, the binding signal was 0.0821 log2 normalized fluorescence.

Values taken from paper PMC5515408, “Sequence-specific DNA binding by MYC/MAX to low-affinity non-E-box motifs”.
